# G9a inh = qHTS Assay for Inhibitors of Histone Lysine Methyltransferase G9a; Histone-lysine N-methyltransferase EHMT2 (Homo sapiens), Q96KQ7; G9a H3K9 monomethylation, AlphaScreen, 2 h; Potency, µM (doses to about 102 µM), without a hit: top-dose activity, negative = inhibition, most hits filed as inhibitors; 350,000 tested, 8.8% active; AID 504332, 2011; further: on the % scale 0 is the no-effect control and ±100 the full control effect; nearly all actives have a fitted effect of over 75% in size
#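 Chemiluminescent proximity detection of H3K9 monomethylation, read after 10 min bead incubation in the dark. Reaction: 20 nM G9a, 500 nM biotin-H3K9 peptide, 20 uM SAM cofactor, 2 h, room temperature, following 15 min enzyme-compound preincubation.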
# HP1b binding inh = HTS for Inhibitors of HP1-beta Chromodomain Interactions with Methylated Histone Tails; 390,000 tested, 0.56% active; AlphaScreen HP1-beta / biotin-H3K9me3 peptide binding; Potency, µM (highest dose often 114 µM), without a hit: at the highest dose activity change, negative = inhibition, most hits filed as inhibitors; Chromobox protein homolog 1 (Homo sapiens), P83916; further: nearly all actives have a fitted effect of over 70% in size
#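 AlphaScreen: HP1-beta (50 nM) preformed 30 min with biotin-H3(1-18)K9me3 peptide (50 nM) in PBS pH 7.4, 0.01% Tween-20. Compound added for 30 min at RT, then streptavidin donor/nickel chelate acceptor beads (10 ug/mL) for 30 min.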
# BAZ2B block = qHTS Assay for Inhibitors of BAZ2B | AlphaScreen BAZ2B-H3K14Ac peptide displacement | 360,000 tested, 4.4% active | Bromodomain adjacent to zinc finger domain protein 2B (Homo sapiens), Q9UIF8 | Potency, µM (highest dose often 114 µM), for inactives: top-dose activity change, negative = inhibition, most hits filed as inhibitors; further: on the % scale 0 is the no-effect control and ±100 the full control effect; nearly all actives have a fitted effect of over 60% in size
#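 In this displacement format the biotinylated H3(5-23) peptide acetylated at Lys14 serves as ligand at 50 nM, with BAZ2B at 50 nM in PBS pH 7.4 containing 0.01% Tween-20. Donor and acceptor beads are 10 ug/mL final.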
# JMJD2A Tudor = qHTS Assay for Inhibitors of JMJD2A-Tudor Domain; Lysine-specific demethylase 4A (Homo sapiens), O75164; AlphaScreen JMJD2A-Tudor / H3K4me3 peptide binding; Potency, µM (series often up to 114 µM), for the others: at the highest dose activity change, negative = inhibition, hits mostly inhibitors; 390,000 tested, 4.4% active; AID 504339, 2011; further: on the % scale 0 is the no-effect control and ±100 the full control effect; nearly all actives have a fitted effect of over 50% in size
# L3MBTL1 block = qHTS Assay for the Inhibitors of L3MBTL1; 230,000 tested, 0.66% active; AlphaScreen L3MBTL1–H3K9me1 peptide binding; AID 485360, 2010; Lethal(3)malignant brain tumor-like protein 1 (Homo sapiens), Q9Y468; Potency, µM (doses to about 57.1 µM), for the others: top-dose activity, negative = inhibition, actives largely listed as inhibitors; further: on the % scale 0 is the no-effect control and ±100 the full control effect; nearly all actives have a fitted effect of over 60% in size
# Target sequence (Q9Y468 whole entry, looked up): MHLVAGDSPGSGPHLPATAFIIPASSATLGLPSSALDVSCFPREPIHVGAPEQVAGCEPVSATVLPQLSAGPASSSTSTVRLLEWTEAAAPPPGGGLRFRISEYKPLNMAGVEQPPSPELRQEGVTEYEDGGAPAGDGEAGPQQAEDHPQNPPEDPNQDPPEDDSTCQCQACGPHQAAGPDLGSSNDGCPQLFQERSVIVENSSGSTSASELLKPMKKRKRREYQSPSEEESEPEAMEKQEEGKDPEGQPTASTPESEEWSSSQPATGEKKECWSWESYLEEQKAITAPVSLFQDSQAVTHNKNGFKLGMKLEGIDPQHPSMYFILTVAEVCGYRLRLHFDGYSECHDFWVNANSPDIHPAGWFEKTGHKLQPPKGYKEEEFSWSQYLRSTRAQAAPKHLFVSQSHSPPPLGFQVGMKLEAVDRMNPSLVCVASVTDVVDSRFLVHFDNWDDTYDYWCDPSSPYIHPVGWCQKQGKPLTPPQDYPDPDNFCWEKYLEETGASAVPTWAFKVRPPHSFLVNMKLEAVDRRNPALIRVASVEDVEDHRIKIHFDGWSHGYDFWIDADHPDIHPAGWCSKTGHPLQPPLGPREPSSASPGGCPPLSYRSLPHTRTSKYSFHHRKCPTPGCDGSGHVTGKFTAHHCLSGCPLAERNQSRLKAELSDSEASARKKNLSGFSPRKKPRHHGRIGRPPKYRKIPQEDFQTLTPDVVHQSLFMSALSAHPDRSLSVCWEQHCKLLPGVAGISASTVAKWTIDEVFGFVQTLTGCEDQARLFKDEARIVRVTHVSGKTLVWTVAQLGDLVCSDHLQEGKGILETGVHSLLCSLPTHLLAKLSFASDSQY
#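 First, the protein-peptide complex forms for 30 min at room temperature (L3MBTL1 50 nM, biotinylated H3K9me1 peptide 75 nM). Next, compounds are pin-transferred and incubated 30 min. Finally, AlphaScreen beads are added and read after 30 min.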
# The depositor's hits bear a star; ? = inconclusive; . = not tested or not shown; [ ] = another dose, or the depositor's remark. A selection: hits, their analogues and other compounds. The true share with any hit is near 11%. The call rests on the fitted dose curve; in most records, active means well fitted inhibition curve with a large enough effect; inconclusive means small, poorly fitted or top-dose-only effect; inactive means no such curve, though single readings can be large or run the other way. Potency means the concentration at half of the fitted maximal effect.
SMILES,G9a inh,HP1b binding inh,BAZ2B block,JMJD2A Tudor,L3MBTL1 block
CCOC1(OCC)N=C(N)C2(C#N)C(c3ccc(NC(C)=O)cc3)C12C#N (centres undefined),50.1µM*,11.7%,79.4µM*,?,-6.6%
CC1(C#CC[N+]2(C)CCCCC2)CCC2C(O1)c1ccccc1OC2(C)C (centres undefined),3.16µM*,?,56.2µM*,-26.1%,.
Cc1csc(NC(=O)c2nc3nccc(C)n3n2)n1,50.1µM*,-4.5%,-1.2%,?,7.8%
Cn1c(CN2CCN(CC#N)CC2)c(C#N)c2ccccc21,44.7µM*,52.7%,0.3%,-4.6%,.
COc1ccc(/C(C)=N/N=C2/NC(=O)CC(C(=O)O)S2)cc1 (centres undefined),11.7%[59 µM],8.3%,-2.6%,44.7µM*,3.7%
Cc1ccc(Nc2ccc(C(F)(F)F)cc2[N+](=O)[O-])cc1,3.16µM*,?,?,?,-2.5%
Cc1cc(C)c(NC(=O)CCN2CCCCC2)c(C)c1,6.7%[59 µM],38.1%,-0.5%,-9.2%,.
c1cncc(CNCc2ccco2)c1,?,7.4%,70.8µM*,-13.7%,.
CN1CCN(c2ncc3c(n2)CCN(Cc2cc(Br)cs2)C3)CC1,?,-1.9%,?,56.2µM*,.
O=C(CCCN1C(=O)c2cccnc2Oc2ccc(Cl)cc21)NCc1ccccc1F,-3.8%[59 µM],7.9%,1.0%,-16.2%,.
CCOCCCNS(=O)(=O)c1ccc(NC(=O)c2ccc(OC)c([N+](=O)[O-])c2)cc1,11.3%,-14.8%,0.2%,11.2µM*,4.9%
Cc1ccc(S(=O)(=O)/N=C2/NC(=O)/C(=C/c3ccccn3)S2)cc1,56.2µM*,18.0%,-9.8%,-6.4%,0.9%
Clc1cccc(-c2nnc(SCc3nc4ccccc4[nH]3)n2Cc2ccco2)c1,39.8µM*,-4.9%,?,?,-12.0%
c1ccc(-c2nnc3sc(Cc4cccs4)nn23)cc1,?,1.2%,-23.1%,-25.4%,-11.0%
CCCOc1ccc(C2C(=O)N(C3CCCCCC3)CC(=O)N2C(C)C)cc1OC (centres undefined),7.0%[59 µM],41.2%,-5.8%,-21.1%,.
CCCCn1c(SCC(=O)NC2CCS(=O)(=O)C2)nnc1-c1ccc(OC)cc1 (centres undefined),?,30.8%,-0.5%,-4.3%,7.9%
Cc1cccc(-n2c(O)c(C=Nc3ccccc3-c3n[nH]c(=S)[nH]c3=O)c3ccccc3c2=O)n1,39.8µM*,8.9%,-34.0%,?,-9.4%
CCc1nn(CCCC(=O)N2CCN(c3cccc(C)c3C)CC2)c(=O)c2cc3occc3n12,70.8µM*,-15.0%[57 µM],?,-34.9%,.
O=C(c1ccco1)N1CCN(CCOCCOc2cccc3ccccc23)CC1,?,20.4%,?,-23.3%,.
COc1ccc(NC(=O)CSc2c3c(nc4ccc(Cl)cc24)CCCC3)cc1Cl,-0.7%[59 µM],25.4%,.,-7.3%,.
Cc1ccc2c(CC(=O)Nc3ccc(S(=O)(=O)N4CCCCC4)cc3)coc2c1C,-6.8%[59 µM],13.6%,?,-19.1%,.
CC(C)C[C@@H]1NC(=O)[C@H](C(C)C)NC(=O)c2cc([N+](=O)[O-])cc(I)c2NCC[C@@H](C(N)=O)NC1=O,12.6µM*,23.5%,79.4µM*,-19.6%,-3.6%
CCN1/C(=C/C=C/c2oc3ccc(-c4ccccc4)cc3[n+]2CC)Oc2ccc(-c3ccccc3)cc21,.,-19.7%,28.2µM*,?,-89.4%
C(=N\n1cnnc1)/c1cccs1,12.2%[12.7 µM],28.8%,12.1%,-12.6%,.
CCn1c(=O)cc(OCC(=O)N(C)c2cc(Cl)ccc2C)c2ccccc21,-19.2%[59 µM],11.0%,?,-14.1%,.
SMILES,G9a inh,HP1b binding inh,BAZ2B block,JMJD2A Tudor,L3MBTL1 block
COc1cc2c(=O)c(S(=O)(=O)c3ccccc3)cn(CC(=O)Nc3ccccc3C)c2cc1OC,-7.5%[59 µM],23.4%,-6.5%,-14.9%,.
Cc1ccccc1-n1c(-c2ccc(Cl)cc2)cnc1SCC(=O)NC1CCS(=O)(=O)C1 (centres undefined),8.91µM*,-29.1%,50.1µM*,?,-2.9%
COc1ccccc1N1CCN(/N=C/c2c(C)nn(-c3ccccc3)c2C)CC1,?,17.8µM*,28.2µM*,39.8µM*,?
CCc1nn(CC(=O)Nc2cccc(C(C)=O)c2)c(=O)c2cc3sccc3n12,?,4.0%,-1.3%,-17.5%,.
S=C(c1ccc(Cl)cc1)N1CCN(Cc2ccccc2)CC1,-18.4%[59 µM],-2.6%,?,-28.5%,-21.9%
O=C(NCCCN1CCOCC1)C1Cc2c(ccc3ccccc23)O1 (centres undefined),8.4%,23.1%,0.1%,-13.3%,32.6%
COC(=O)c1ccccc1NC(=O)c1cc(-c2ccco2)on1,39.8µM*,6.5%,-13.7%,-18.6%,.
Cc1cc(N2CCN(C)CC2)nc2ccc(NC(=S)N3CCN(c4ccccn4)CC3)cc12,50.1µM*,-1.7%,?,?,.
COc1ccc(NC(=O)N(Cc2ccco2)C2CCN(C(C)=O)CC2)c(OC)c1,-6.5%[59 µM],30.3%,3.4%,-20.5%,.
CC1Cn2cc(C(=O)Nc3cccc(C(F)(F)F)c3)c(=O)c3c(Cl)ccc(c32)O1 (centres undefined),4.1%[59 µM],27.2%,2.9%,-3.6%,.
COc1cc(C2NC(=O)C(C#N)=C(S)N2c2ccc(C)cc2)ccc1OC(C)C (centres undefined),?,24.1%,-34.8%,-15.7%,.
CCn1c(=O)c(C(=O)CN2CCN(S(=O)(=O)c3ccccc3)CC2)c(N)n(Cc2ccccc2)c1=O,-7.1%,2.0%,-12.6%,?,6.6%
CC1CCN(CC(O)CN2c3ccccc3Sc3ccccc32)CC1 (centres undefined),?,-7.8%,?,?,.
C/C(=N\N=C1\NC(=O)CC(C(=O)O)S1)c1ccc(F)cc1 (centres undefined),0.3%[59 µM],31.6%,-21.2%,-19.9%,-3.5%
Cc1[nH]n(-c2ccccc2)c(=O)c1N=Nc1ccc(C(=O)O)cc1,79.4µM*,3.8%,-37.9%,?,.
COc1cc(/C=N/NC(=O)c2nnn(-c3nonc3N)c2-c2cccs2)ccc1O,53.3%,32.8%,-21.3%,-34.5%,.
COC(=O)c1[nH]c2ccccc2c1NC(=O)Oc1ccccc1,10µM*,9.0%,-31.2%,-28.0%,-4.0%
O=C(O)c1ccc(-c2cccc(Cl)c2)o1,.,10.2%,.,-24.5%,.
COc1ccccc1NC(=O)C1=C(C)Nc2nnnn2C1c1ccc(C(F)(F)F)cc1 (centres undefined),-17.7%[59 µM],23.2%,-9.5%,-9.3%,.
O=C(c1cc(-c2ccncc2)nc2ccc(Cl)cc12)N1CCN(Cc2ccc3c(c2)OCO3)CC1,?,-21.4%,39.8µM*,?,-7.2%
CCOc1cc(NC(=O)c2ccccn2)c(OCC)cc1NC(=O)c1ccccc1,-1.6%,55.3%,-0.8%,0.7%,13.8%
c1ccc(SCCN2CCc3ccccc3C2)cc1,39.8µM*,-32.0%,4.8%,25.1µM*,14.1%
O=C(CCCn1c(=O)c2cccn2c2ccccc21)Nc1cccc(Cl)c1,-45.4%[59 µM],-8.9%,?,-35.5%,.

# Compound activity (PubChem BioAssay)
